# Assay results taken from PubChem BioAssay AID1446 (The Scripps Research Institute Molecular Screening Center, 2008).
# The whole screen tested about 220,000 compounds, of which about 2,400 (1.1%) were called active. What follows is part of a selection rich in actives, with near analogues and random picks from the rest. Values without a mark were called inactive.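 How the source made its calls: active means inhibition above the campaign mean plus 3 SD over all tested compounds (cut at about 24% in these data); inactive means the rest.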
# Experiment: viability loss in Ba/F3 EpoR-JAK2V617F cells – cell-based, luminescence, JAK2V617F inhibitor project, primary screen (AID 1446);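 further: cytokine-independent growth of Ba/F3 cells driven by EpoR plus mutant JAK2; 0% = DMSO-treated cells and 100% = JAK inhibitor I control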
# Details: ATP luminescence, at 5.6 µM, stronger effect = higher value
row,Compound,inhibition
1,COc1ccc(/C=N/OCC(=O)N(Cc2ccccc2)c2ccccc2C(=O)O)cc1,-2.1%
2,CC1=NOC(=O)/C1=C\c1ccccc1,-4.85%
3,COc1cc(OC)cc(C(=O)N[C@H](C(=O)OCC(=O)NC(C)c2ccccc2)C(C)C)c1 (stereo partly specified),-0.99%
4,CSCC(NS(=O)(=O)c1ccc(C)cc1)C(=O)O (stereo unspecified),-0.95%
5,c1ccc(-c2ccc3c(c2)NC(C2Nc4cc(-c5ccccc5)ccc4O2)O3)cc1 (stereo unspecified),-3.19%
6,COc1ccccc1NC1=NC2(CCCC2)N=C(N)N1,1.28%
7,Cc1noc(C)c1C(=O)OCC(=O)/C=C1\N(C)c2ccccc2C1(C)C,1.84%
8,Cc1cc(NCc2cccnc2)no1,-7.11%
9,S=c1[nH]nc(-c2ccccc2)n1/N=C/c1c[nH]c2ccccc12,-2.71%
10,O=C(NNC(=O)c1csc(-c2cccnc2)n1)Nc1ccc(Cl)cc1,-0.26%
11,C=CC[n+]1c(-c2ccc(C)cc2)csc1NNC(=O)Nc1ccccc1,37.6% (active)
12,CCCOc1ccccc1C1CC(=O)Nc2cc3c(cc21)OCO3 (stereo unspecified),74.4% (active)
13,O=C1/C(=C\c2ccsc2)NC(=S)N1c1ccccc1,-2.32%
14,CC(=O)Nc1ccc(S(=O)(=O)Oc2ccc(/C=N/N=C3/NC(=O)C(CC(=O)O)S3)cc2)cc1 (stereo unspecified),1.79%
15,Cc1ccc(/C=N/NC(=O)COc2ccccc2-c2ccccc2)cc1,86.5% (active)
16,CC1(C)CC(=O)C=C(N2CCCC2)C1,-0.55%
17,CCN(CCNC(=O)C1=C(C)C(=O)OC12CCC(C)CC2)c1ccccc1 (stereo unspecified),-2%
18,CCOC(=O)C1=C(N)N2C(=O)C(C)SC2=C(C(=O)OCC)C1c1cc(OC)c(OC)c(OC)c1 (stereo unspecified),80.7% (active)
19,O=C(NC(=O)c1ccccc1N1CCCCC1)Nc1ccc(Br)cc1,0.79%
20,CC(C)NC(=S)N1CCN(S(C)(=O)=O)CC1,-5.62%
21,CC(NC(=O)Nc1ccccc1)C(c1cccs1)N1CCN(c2ccccc2)CC1 (stereo unspecified),-1.45%
22,CN(C)c1cc[n+](Cc2ccccc2)cc1,87.3% (active)
23,CC1CCCCN1S(=O)(=O)c1ccc(S(=O)(=O)N(CC(=O)Nc2ccccc2)Cc2cccs2)cc1 (stereo unspecified),-2.37%
24,CCOC(=O)c1cc(-c2nnc(-c3cc(OC)c(OC)c(OC)c3)o2)c(C)nc1C,0.18%

row,Compound,inhibition
1,COc1ccc(C(=O)CSc2nnc(NC(=O)C3CC(=O)N(c4cccc(OC)c4)C3)s2)cc1 (stereo unspecified),0.22%
2,CSc1sc(C(=O)NC(=O)NCc2cccnc2)c(C)c1-c1ccon1,-1.98%
3,CC(=O)N1CCN(S(=O)(=O)c2ccc(C)c([N+](=O)[O-])c2)C1C(C)C (stereo unspecified),-3.14%
4,Cc1cccc(NC(=O)c2ccc([N+](=O)[O-])o2)c1,38.7% (active)
5,COc1cccc(OC)c1C(=O)Nc1ccc(N2CCCCC2)cc1,-0.78%
6,NS(=O)(=O)c1ccc(NC(=O)COC(=O)c2ccc(Cl)nc2)cc1,0.7%
7,O=C(Nc1ccccc1)Nc1ccc(C(F)(F)F)cn1,2.61%
8,CC(=O)Nc1ccc(Nc2c3ccccc3nc3ccccc23)cc1,102% (active)
9,CCNc1nc(-c2cc3ccccc3o2)cs1,-1.02%
10,Cc1ccc(S(=O)(=O)N2CCOCC2)cc1C(=O)OC1CCCCC1=O (stereo unspecified),0.06%
11,Nc1nc(NC(=O)/C=C/c2ccc(F)cc2)nn1-c1ccccc1,1.73%
12,Cc1ccc(C2CC(=O)NC(SCC(=O)OCc3ccccc3)=C2C#N)o1 (stereo unspecified),1.77%
13,CC(NC(=O)c1cccc2ccccc12)c1ccc2c(c1)CCCC2 (stereo unspecified),64.5% (active)
14,Cc1nc(CNS(=O)(=O)c2cc([N+](=O)[O-])ccc2C)cs1,0.63%
15,Cc1ccc(Oc2ccc(N)cc2)cc1,0.92%
16,Cc1nc(Cl)c(C#N)c2c1CCCC2,-4.53%
17,C/C(=N\NC(=O)C(N)=O)c1ccc2c(c1)OCCO2,1.44%
18,COc1ccc(C(=O)NC(Cc2ccc(OC(=O)c3ccc(OC)cc3)cc2)C(=O)O)cc1 (stereo unspecified),-2.6%
19,COC(=O)Cc1ccc(N(Cc2ccccc2F)S(=O)(=O)c2ccc(Br)cc2)cc1,-1.26%
20,CSC(=S)N/N=C/c1c[nH]c2ccccc12,-3.06%
21,Cn1cccc1-c1nc2ccccc2n1C,3.85%
22,COCCCNC(=O)C1CCN(c2ccc(N3CCOCC3)nn2)CC1,-2.04%
23,C#CCOCCOCCOCCNc1nc(N2CCN(C(=O)[C@H](C(C)C)n3cc(CCO)nn3)CC2)nc(N2CCN(C(=O)[C@H]([C@@H](C)CC)n3cc(CCCN=C(N)N)nn3)CC2)n1,1.82%
24,Fc1ccc2[nH]c3c(N4CCSCC4)ncnc3c2c1,-5.13%

row,Compound,inhibition
1,COc1cc(OC)cc(C(=O)N[C@H](C(=O)Nc2nc3ccccc3[nH]2)C(C)C)c1,76.2% (active)
2,COc1ccc(C(=O)CN(C(=O)c2ccc(Cl)cc2)N2C(=O)c3ccccc3C2=O)cc1,0%
3,COc1ccc(NC(=O)/C(Cl)=C(/Cl)S(=O)Cc2ccc(C)cc2)cn1 (stereo unspecified),100% (active)
4,CC1CCCCN1S(=O)(=O)c1ccc(C(=O)Nc2nnc(-c3cccs3)o2)cc1 (stereo unspecified),36.5% (active)
5,OCCN1CCN(C(=S)c2ccc(-c3ccccc3)cc2)CC1,-5.03%
6,CCOC(=O)N1CCN(C(=O)C2CCN(Cc3ccc(OC)cc3OC)CC2)CC1,-0.59%
7,COc1ccc(C(=O)C[n+]2ccc(C)cc2)cc1,-3%
8,CCOC(=O)C1C(c2ccc(OC)c(OC)c2)c2c([nH][nH]c2=O)CC1(C)O (stereo unspecified),-0.54%
9,COc1ccc(-c2csc(NC3OC(=O)c4ccccc43)n2)cc1 (stereo unspecified),11.9%
10,Cc1onc(NC(=O)c2ccc([N+](=O)[O-])o2)c1Br,2.15%
11,Cc1ccc(C2=NN(C)c3nc4ccccc4n3C2)cc1,56.8% (active)
12,CC(=O)c1nnn(-c2ccc(Cl)cc2C#N)c1C,0.95%
13,CC(C)(C)OC(=O)NCCCCCC(=O)N/N=C/c1coc2ccccc2c1=O,0.8%
14,COc1cc(OC)c(OC)cc1/C=N/Nc1ncnc2c1[nH]c1ccc(C)cc12,-4.25%
15,CCC(=O)Nc1nc2ccccc2n1Cc1ccccc1C,-0.24%
16,CNCC(O)CN1CCN(c2ccccc2OC)CC1 (stereo unspecified),-2.42%
17,Cn1cc(C(=O)NCc2ccccc2F)cn1,-6.67%
18,COC(=O)Cn1c(O)c(N=NC(=O)OC)c2ccccc21,-2.09%
19,CCCCCCc1cc2cc(-c3nnc(-c4cccc(OC)c4)o3)c(=O)oc2cc1O,-1.07%
20,Cc1ccc(O)c(CNc2nc3ccccc3n2C)c1,1.4%
21,COc1ccc(Nc2nc(-c3ccccc3)cs2)cc1,1.67%
22,O=C(Cc1ccccc1)Nc1c(Cl)ccc2nsnc12,-3.82%
23,COc1ccc(CC(=O)NCc2nnc(SCC(=O)Nc3nccs3)n2C)cc1,-0.03%
24,CCCCN1C(=O)/C(=C(/C#N)C(N)=O)c2ccccc21,-3.07%

row,Compound,inhibition
1,CCOC(=O)C(C)n1nc(-c2ccccc2)c2ccccc2c1=O (stereo unspecified),-1.31%
2,CCCNc1c(N)c(=O)c1=O,1.36%
3,S=c1[nH]c2ccccc2c2ccccc12,-1.73%
4,C/C(=N\NC(=O)c1cccc(N2CCCC2=O)c1)c1ccc(N)cc1,0.87%
5,COc1ccc2c(Cl)c(C(=O)NCc3ccco3)sc2c1,-3.38%
6,CCN1/C(=C/C(=S)Nc2ccccc2)Sc2ccccc21,-4.02%
7,Cc1cc(C)n(CC(O)CN(c2ccccc2)S(=O)(=O)c2ccc3ccccc3c2)n1 (stereo unspecified),0.98%
8,O=C(NC(Nc1nc2ccc([N+](=O)[O-])cc2s1)(C(F)(F)F)C(F)(F)F)c1ccccc1,70.1% (active)
9,CCOC(=O)N1CCN(S(=O)(=O)c2ccc(C(=O)Nc3ccc(F)cc3F)cc2)CC1,54.4% (active)
10,COC(=O)C(C)Sc1nc2c(c(=O)n(C)c(=O)n2C)n1Cc1cccc(C)c1 (stereo unspecified),-3.92%
11,Oc1ccc(N=Nc2nccs2)c(O)c1,8.36%
12,O=C(c1ccc(=O)oc1)N1CCC(C(O)(c2ccccc2)c2ccccc2)CC1,2.85%
13,CCCC1=Nc2cc(C(=O)NCc3ccco3)ccc2Sc2ccccc21,81.1% (active)
14,CC(C)(C)NC(=O)c1ccc(Cn2cc(C(F)(F)F)ccc2=O)cc1,0.95%
15,CCN1/C(=C/c2ccc3ccc(C)cc3[n+]2CC)Sc2ccccc21,100% (active)
16,O=S(=O)(Nc1n[nH]c(C(F)(F)F)n1)c1ccccc1,-3.72%
17,CCCCCCn1c(CN2CCCCC2)nc2c1c(=O)n(C)c(=O)n2C,-2.26%
18,NNC(=O)c1oc2nc(-c3ccccc3)cc(-c3ccco3)c2c1N,-4.49%
19,CCOC(=O)C(=Cc1ccccc1OC)C(=O)OCC,-2.52%
20,CCOC(=O)C1(S(=O)(=O)c2ccccc2)CCN(Cc2ccccc2)CC1,0.13%
21,O=c1[nH]c2ccccc2s1,1.22%
22,Cc1nn(-c2ccccc2)c(C)c1NC(=O)CCl,3.19%
23,O=c1oc2ccccc2cc1-c1cn(-c2ccccc2)c(=S)[nH]1,35.7% (active)
24,CCOc1cc(C(=O)N2CCc3cc(OC)c(OC)cc3C2)ccc1OC(F)F,82.7% (active)
